The values that follow come from PubChem BioAssay (Tox21).

Test [1] in a line: qHTS assay to identify small molecule agonists of the NFkB signaling pathway - cell viability counter screen (AID 1159515; calls by dose curve; also: series mostly up to about 61 µM; nearly all actives have a fitted effect of over 55% in size). An outline of the steps:
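5 hr compound treatment of NFkB-bla ME-180 cells (2,000/well, seeded overnight beforehand), followed by reporter substrate for 1.5 hr. CellTiter-Glo added afterward; luminescence after 30 min RT.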

The nature of test [2]: qHTS assay to identify small molecule agonists of the endoplasmic reticulum stress response signaling pathway (AID 1159516; active = well fitted activation curve with a large enough effect in the signal ratio in the repeat runs, not every such curve was filed as active; the % refers to the signal ratio). The procedure, abridged: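 Reporter HeLa cells (ESRE-beta-lactamase) underwent 5 hr compound incubation at 37 C and 5% CO2 in quantitative HTS format. Detection followed 2 hr of FRET substrate loading at room temperature.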
(In general: Quantitative high-throughput screening tests each substance at several concentrations.)

A short description of test [3]: qHTS assay to identify small molecule agonists of the endoplasmic reticulum stress response signaling pathway - cell viability counter screen (AID 1159517; calls by dose curve; also: series mostly up to about 61 µM; nearly all actives have a fitted effect of over 50% in size). An outline of the steps: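 HeLa cells carrying an ESRE-driven beta-lactamase reporter receive compound for 5 hr at 37 C. Cell viability is then gauged with CellTiter-Glo by luminescence, 30 min at room temperature.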

Test [4] in a line: qHTS assay to identify small molecule antagonists of the retinoid-related orphan receptor gamma (ROR-gamma) signaling pathway - cell viability counter screen (AID 1159520). Also: nearly all actives have a fitted effect of over 50% in size. The procedure, abridged: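 Cytotoxicity was read from cellular ATP (CellTiter-Glo luminescence) after 16 hr at 37 C with 1 uM doxycycline induction. The inducer was added 2 hr after compound transfer to Tet-on ROR gamma CHO cells.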

The target of test [5] is Nuclear receptor ROR-gamma (Homo sapiens) (UniProt P51449). The test can be described thus: qHTS assay to identify small molecule antagonists of the retinoid-related orphan receptor gamma (ROR-gamma) signaling pathway (AID 1159521; also: top concentration of the series differs between compounds; nearly all actives have a fitted effect of over 50% in size). An outline of the steps: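 Inducible-expression reporter assay: doxycycline (1 uM final) switched on RORγ in CHO cells bearing a ROR response element-luciferase construct, with test compounds present from 2 h beforehand. Decreased luminescence after 16 h defined antagonist activity.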

Test [6] in a line: qHTS assay to identify small molecule agonists of the AP-1 signaling pathway - cell viability counter screen (AID 1159525; calls by dose curve; also: nearly all actives have a fitted effect of over 55% in size). The procedure, abridged: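 Luminescent ATP readout (Cell Titer Glo, 30 min RT), normalised to DMSO and tetra n-octyl ammonium bromide controls. Cells were ME-180 AP-1-bla in 0.5% dialyzed FBS Opti-MEM, with a 5 h, 37 °C compound exposure.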
Test [7] can be described thus: qHTS assay to identify small molecule agonists of the AP-1 signaling pathway (AID 1159526; calls by dose curve).
Test [8] concerns the target Retinoic acid receptor RXR-alpha (Homo sapiens) (UniProt P19793). In words: qHTS assay to identify small molecule agonists of the RXR signaling pathway (AID 1159527; calls by dose curve; also: nearly all actives have a fitted effect of over 35% in size). The procedure, abridged:
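Compounds in DMSO were added to RXR-alpha-UAS-bla HEK 293T cells kept in 2% charcoal-stripped serum, and incubated 16 hr at 37 C with 5% CO2. Reporter signal came from a 2 hr B/G FRET substrate step.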

The nature of test [9]: qHTS assay to identify small molecule agonists of the RXR signaling pathway - cell viability counter screen (AID 1159529). Also: series mostly up to about 77 µM; nearly all actives have a fitted effect of over 50% in size. An outline of the steps: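 Counter screen: CellTiter-Glo luminescence. Cells: RXR-alpha-UAS-bla HEK 293T. Medium: 2% charcoal-stripped FBS. Treatment: 16 h, 37 C. Reagent incubation: 30 min, RT.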
Test [10] is described as follows: qHTS assay to identify small molecule antagonists of the retinoid acid receptor (RAR) signaling pathway - cell viability counter screen (AID 1159551). Also: nearly all actives have a fitted effect of over 35% in size. The procedure, abridged:
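Seed C3RL4 cells; next day add compound, then retinol to 1 uM final; incubate 6 h at 37 C; add CellTiter-Glo; read luminescence after 30 min at RT.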

Test [11] in a line: qHTS assay to identify small molecule antagonists of the retinoic acid receptor (RAR) signaling pathway (AID 1159552; also: nearly all actives have a fitted effect of over 50% in size). An outline of the steps:
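Antagonism of retinol-induced RARE reporter activity was measured in C3RL4 cells. Exposure to compounds and 1 uM final retinol lasted 6 hr at 37 C, with luminescence as endpoint.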

A short description of test [12]: qHTS assay to identify small molecule agonists of the retinoic acid receptor (RAR) signaling pathway (AID 1159553). The procedure, abridged:
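Activation of retinol signaling was monitored via a RARE luciferase reporter in C3RL4 cells. After 6 hr compound treatment at 37 C, detection reagent was added for 30 min at room temperature before luminescence reading.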

The nature of test [13]: qHTS assay to identify small molecule antagonists of the estrogen related receptor (ERR) signaling pathway from Tox21 library - cell viability counter screen (AID 1224834). Also: nearly all actives have a fitted effect of over 30% in size. The procedure, abridged: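 CellTiter-Fluor fluorescence measured; ERR cells; 17.5 h compound incubation at 37 C; 30 min reagent step.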
Test [14] has as its target Luciferin 4-monooxygenase (Photinus pyralis) (UniProt P08659). In words: qHTS assay to identify small molecule inhibitors of firefly luciferase (AID 1224835). Also: nearly all actives have a fitted effect of over 25% in size. Also: potency is read from the fitted curve at half-maximal effect. The procedure, abridged: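 Inhibition of purified Photinus luciferase is measured by luminescence. Substrate levels (D-luciferin, ATP) sit at their KM values. Each compound is tested in a concentration series.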

Test [15] can be described thus: qHTS assay to identify small molecule agonists of the constitutive androstane receptor (CAR) signaling pathway - cell viability counter screen (AID 1224836). Also: series mostly up to about 92 µM; nearly all actives have a fitted effect of over 45% in size. An outline of the steps:
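Double-stable HepG2 hepatoma cells (hCAR plus CYP2B6-2.2kb) are treated for 23 h at 37 C with test compounds in 15-point concentration series. PK11195 at 0.75 uM final is co-added. Cell viability is quantified by CellTiter-Fluor.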

Test [16] in a line: qHTS assay to identify small molecule antagonists of the constitutive androstane receptor (CAR) signaling pathway - cell viability counter screen (AID 1224837). Also: series mostly up to about 92 µM; nearly all actives have a fitted effect of over 45% in size. The procedure, abridged:
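Using CellTiter-Fluor, viability is scored in HepG2 cells stably carrying hCAR and a 2.2kb CYP2B6 reporter after 23 hr compound exposure across 15 concentrations, with CITCO present at 50 nM.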

For test [17], the target named is Nuclear receptor subfamily 1 group I member 3 (Homo sapiens) (UniProt Q14994). The test can be described thus: qHTS assay to identify small molecule antagonists of the constitutive androstane receptor (CAR) signaling pathway (AID 1224838).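 Also: HepG2 cells stably expressing hCAR with CYP2B6 luciferase reporter stimulated by CITCO; nearly all actives have a fitted effect of over 40% in size.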 The procedure, abridged: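 Reporter luminescence was quantified after 24 h exposure of hCAR/CYP2B6-2.2kb double-stable HepG2 cells to compounds at 15 concentrations in the presence of 50 nM CITCO final.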
Nuclear receptor subfamily 1 group I member 3 (Homo sapiens), sequence (Q14994 whole entry, looked up): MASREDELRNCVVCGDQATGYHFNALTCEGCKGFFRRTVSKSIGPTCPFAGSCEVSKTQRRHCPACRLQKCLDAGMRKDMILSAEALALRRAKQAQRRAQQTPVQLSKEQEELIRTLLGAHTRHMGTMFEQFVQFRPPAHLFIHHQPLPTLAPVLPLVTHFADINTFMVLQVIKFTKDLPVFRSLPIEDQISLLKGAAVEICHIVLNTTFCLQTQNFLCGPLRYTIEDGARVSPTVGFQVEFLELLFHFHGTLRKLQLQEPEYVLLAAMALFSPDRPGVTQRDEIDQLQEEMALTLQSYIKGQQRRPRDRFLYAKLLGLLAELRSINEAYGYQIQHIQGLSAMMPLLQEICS

Test [18] in a line: qHTS assay to identify small molecule antagonists of the estrogen related receptor signaling pathway with the pleiotropic PPARgamma coactivator (PGC) from Tox21 10K library - cell viability counter screen (AID 1224840; active = well fitted cell-killing curve with a large enough effect in the repeat runs, not every such curve was filed as active; also: nearly all actives have a fitted effect of over 40% in size). An outline of the steps:
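Here the PGC/ERR cells serve as a cytotoxicity control: they are exposed to compounds for 17.5 hours at 37 C, and live-cell signal is quantified using CellTiter-Fluor fluorescence.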

Test [19] is described as follows: qHTS assay to identify small molecule antagonists of the vitamin D receptor (VDR) signaling pathway - cell viability counter screen (AID 743225). Also: nearly all actives have a fitted effect of over 50% in size. The procedure, abridged: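 Same-well multiplex: following 16 h treatment of HEK 293T cells carrying a UAS-driven beta-lactamase reporter with compound and agonist (3 nM final), and a 2 h FRET substrate step, CellTiter-Glo was added and luminescence read after 30 min.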

The target in test [20] is Nuclear receptor subfamily 1 group I member 3 (Homo sapiens) (UniProt Q14994). The test can be described thus: qHTS assay to identify small molecule agonists of the constitutive androstane receptor (CAR) signaling pathway (AID 1224839). Also: nearly all actives have a fitted effect of over 15% in size. Also: potency is read from the fitted curve at half-maximal effect.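 As to activation: HepG2 cells stably carrying human CAR and a CYP2B6 luciferase reporter; series mostly up to about 92 µM.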 The procedure, abridged:
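Readout: firefly luciferase luminescence via ONE-Glo. System: HepG2 double-stable for hCAR and CYP2B6-2.2kb. Conditions: 15-point compound titration, PK11195 at 0.75 uM final, 24 h incubation.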

Inconclusive results are not listed. Values without a mark were called inactive. Activity calls are given as the source filed them. Unless noted, calls follow the shape of the dose curve; as a rule, active = well fitted curve in the direction sought with a large enough effect in the repeat runs; inconclusive = weak or mixed curves; inactive = no such curve, though single readings can be large; an effect the other way counts as inactive or inconclusive.

Luciferin 4-monooxygenase (Photinus pyralis), sequence (P08659 whole entry, looked up): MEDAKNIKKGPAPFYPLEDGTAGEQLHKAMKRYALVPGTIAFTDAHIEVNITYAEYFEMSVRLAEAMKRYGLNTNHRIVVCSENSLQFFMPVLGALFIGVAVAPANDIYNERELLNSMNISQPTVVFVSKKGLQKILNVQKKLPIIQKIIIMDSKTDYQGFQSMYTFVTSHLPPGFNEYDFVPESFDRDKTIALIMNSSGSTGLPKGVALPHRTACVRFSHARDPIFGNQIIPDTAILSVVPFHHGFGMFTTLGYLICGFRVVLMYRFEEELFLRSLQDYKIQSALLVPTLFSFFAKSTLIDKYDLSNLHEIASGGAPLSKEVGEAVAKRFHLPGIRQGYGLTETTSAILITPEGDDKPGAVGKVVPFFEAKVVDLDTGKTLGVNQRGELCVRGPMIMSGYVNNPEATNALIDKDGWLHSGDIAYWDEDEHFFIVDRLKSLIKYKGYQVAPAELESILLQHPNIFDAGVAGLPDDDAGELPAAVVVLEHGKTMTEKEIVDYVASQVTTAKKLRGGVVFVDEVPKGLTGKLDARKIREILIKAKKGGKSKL
Retinoic acid receptor RXR-alpha (Homo sapiens), sequence (P19793 whole entry, looked up): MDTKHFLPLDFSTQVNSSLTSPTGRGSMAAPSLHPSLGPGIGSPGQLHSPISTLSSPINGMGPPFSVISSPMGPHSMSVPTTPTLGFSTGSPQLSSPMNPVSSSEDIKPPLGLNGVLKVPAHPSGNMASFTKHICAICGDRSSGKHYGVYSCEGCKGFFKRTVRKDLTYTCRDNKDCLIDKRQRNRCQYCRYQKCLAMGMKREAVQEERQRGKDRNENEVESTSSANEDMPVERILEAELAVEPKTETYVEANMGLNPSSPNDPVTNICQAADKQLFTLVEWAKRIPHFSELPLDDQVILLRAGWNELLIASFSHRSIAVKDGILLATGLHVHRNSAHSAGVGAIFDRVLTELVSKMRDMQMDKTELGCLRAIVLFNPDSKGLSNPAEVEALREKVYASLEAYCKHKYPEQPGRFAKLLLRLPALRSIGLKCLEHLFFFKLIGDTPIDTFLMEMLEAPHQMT

Take `CC(C)C[P+](C)(CC(C)C)CC(C)C`: the compound was classed as inactive in [1], in test [3], in test [4], in test [5], in test [6] and in test [10]. Further, the compound was classed as inactive in [11], in test [13], in [15], in test [16], in [17] and in [18]. In addition, the Potency result in test [2], in [7], in test [8], in test [9], in test [12] and in test [14] was “inactive” each time.

For the compound `Cc1cc(C)c(C)c(C)c1`, the result in test [19], in test [1], in test [3], in [4], in test [5] and in test [6] was inactive. Moreover, the compound was called inactive in test [10], in test [11], in test [13], in [15], in [16] and in test [17]. For the same compound, the result in test [18] was inactive. The Potency entry in [2], in [7], in test [8], in [9], in test [12] and in test [14] was “inactive” each time. In addition, the Potency entry in test [20] is “inactive”.

As for `N[C@H]1C(O)O[C@H](CO)[C@@H](O)[C@@H]1O` (some centres undefined), the compound was classed as inactive in test [19], in [1], in test [3], in test [4], in test [5] and in test [6]. Further, the result in [10], in test [11], in test [13], in test [15], in [16] and in test [17] was inactive. In [18], the compound was called inactive. Besides, the Potency entry in test [2], in [7], in test [8], in test [9], in test [12] and in test [14] was “inactive” throughout. For the same compound, in test [20], the Potency entry is “inactive”.

Regarding `O=Cc1ccc(C(=O)O)cc1`, the outcome in test [19], in test [1], in test [3], in test [4], in test [5] and in test [6] was inactive. Also, the compound was called inactive in test [10], in test [11], in [13], in test [15], in test [16] and in [17]. Moreover, in test [18], the compound was classed as inactive. Also, the Potency entry in test [2], in [7], in test [8], in test [9], in test [12] and in test [14] was “inactive” in each case.

Regarding `O=C1c2ccccc2C(=O)N1CO`, the call in test [1], in [3], in test [4], in [5], in [6] and in test [10] was inactive. For the same compound, the compound was called inactive in [11], in [13], in test [15], in test [16], in test [17] and in test [18]. The Potency result in test [2], in test [7], in [8], in test [9], in [12] and in test [14] was “inactive” throughout.

Regarding `CC(C)(C)C(=O)CCc1ccc(Cl)cc1`, the compound was classed as inactive in [19], in [1], in test [3], in [4], in test [5] and in test [6]. The result in [10], in test [11], in test [13], in test [15], in test [16] and in test [17] was inactive. Besides, in test [18], the call was inactive. Further, the Potency entry in test [2], in [7], in test [8], in test [9], in [12] and in [14] was “inactive” each time.

Turning to `CC(=O)c1ccc2ccc3ccccc3c2c1`, the call in test [19], in test [1], in test [3], in test [4], in test [5] and in test [6] was inactive. Further, the compound was classed as inactive in test [10], in test [11], in test [13], in test [15], in test [16] and in test [17]. Besides, the result in [18] was inactive. Moreover, the Potency entry in [2], in [7], in test [8], in [9] and in test [12] was “inactive” throughout. Also, the Potency in test [14] was 31.5 µM (active); in test [20] it was 60.8 µM (active).
